Consider 43 sequences from publication PMC7819943, “Rice protein-binding microarrays: a tool to detect cis-acting elements near promoter regions in rice”.

Over roughly 35,000 sequences, “fluorescence intensity (a.u.)” has its median near 10,000; the highest 2% begin near 52,000. For the sample, the highest values were picked, then their nearest neighbours and some sequences at random.

For the assay, the target named is T1, OsWOX13 (Oryza sativa, UniProt Q5QMM3 1-267).
T1 sequence: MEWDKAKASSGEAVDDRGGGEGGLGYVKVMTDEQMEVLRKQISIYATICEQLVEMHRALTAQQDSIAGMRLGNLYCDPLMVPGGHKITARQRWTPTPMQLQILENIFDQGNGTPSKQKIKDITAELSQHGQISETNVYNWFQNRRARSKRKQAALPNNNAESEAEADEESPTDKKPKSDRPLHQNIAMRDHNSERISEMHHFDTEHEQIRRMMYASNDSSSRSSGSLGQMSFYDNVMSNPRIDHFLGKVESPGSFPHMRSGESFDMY
The assay is described as follows: protein-binding microarray (RPBM); PBS, 2% BSA, 51.3 ng/ul salmon testes DNA, 50 uM zinc acetate, 200 nM TF, 25 C, 1 h; high values mean tight binding. Conditions: protein: recombinant; tags: N-terminal polyhistidine and DsRed monomer fusion (pET32a); label: CyDye5-dUTP incorporated in the synthesized complementary strand; 3' TTTTT single-stranded linker to array surface; dsDNA, one strand shown. In short, it runs like this: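 Polyhistidine-tagged DsRed fusions of transcription factors, joined at the N-terminus, were expressed in E. coli BL21-CodonPlus and isolated on Ni–NTA. They were incubated at 200 nM for 1 h at 25 °C on a custom Agilent array, double-stranded and BSA-blocked, in PBS with 2% BSA, salmon testes DNA and 50 µM zinc acetate. The binding signal is per-feature fluorescence intensity (arbitrary units) read on an Axon 4000B scanner after washing.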
“GTATAAATTTGGACAGATTGTGATTAGATTTATAGTCCTACGGAGTCACCTAGTGCAG”: the binding signal was 29800 fluorescence intensity (a.u.).
Under “AAATAACAAATTTGACTGTGAATATACGTATACTAGTTAGCGGAGTCACCTAGTGCAG” stands 19300 fluorescence intensity (a.u.); under “GTTTCGTCTCGTAATTTACACGCAATCTGTGTAATTAGTTCGGAGTCACCTAGTGCAG”, 7230 fluorescence intensity (a.u.).
Under “ACATTCCAAAATTTGACCAAATTTGTTCACTCGTTGACTGCGGAGTCACCTAGTGCAG” stands 3660 fluorescence intensity (a.u.); under “ATTTATAAATTGATTTGGAGCACAGATCGATACGTGCAGACGGAGTCACCTAGTGCAG”, 53400 fluorescence intensity (a.u.); under “AATAAGGGACTTAATTAGTCTAGGTTAAACTGGATGTTGCCGGAGTCACCTAGTGCAG”, 4640 fluorescence intensity (a.u.).
The figure for “TTATGACCGGTTTTGATTAGTTAAGAGACGCCAGATATCTCGGAGTCACCTAGTGCAG” is 14300 fluorescence intensity (a.u.); for “TTGATAGATTGATCGTTAGTGCTTTTGTCCAATTTGTTCACGGAGTCACCTAGTGCAG” it is 64200 fluorescence intensity (a.u.); for “GGAGTTGATTGATGGACCTAGAATTGGTTGAGATCCTCAGCGGAGTCACCTAGTGCAG” it is 63700 fluorescence intensity (a.u.).
On to “TGCTAAAATTTTGACAATATTGTTAACTTGCTCTAGTTTACGGAGTCACCTAGTGCAG”, for which the binding signal is 6920 fluorescence intensity (a.u.).
Under “CATATGATTAATTAAAATTTTATCATTTAGAACTTGAAAACGGAGTCACCTAGTGCAG” stands 34800 fluorescence intensity (a.u.); under “AACCAGATTCACCGTGATTAGTTTCACCCTAGTCTAGTCTCGGAGTCACCTAGTGCAG”, 10800 fluorescence intensity (a.u.).
Under “TTAATTAGGAGATATTGATTGATAAACGTACCTCTTGGTGCGGAGTCACCTAGTGCAG” stands 65300 fluorescence intensity (a.u.); under “TTTGATCAAAATCAAAACGTCTTATAACCTGAAACGGAGGCGGAGTCACCTAGTGCAG”, 4210 fluorescence intensity (a.u.); under “GCCCACTCATAATTTCTCCCTTGATTTGTAAAGAAATAAGCGGAGTCACCTAGTGCAG”, 16000 fluorescence intensity (a.u.).
For the sequence “GCATTTGCTAATGATGGATTAATTAGGCTTAATAGATTCGCGGAGTCACCTAGTGCAG”, the binding signal was 11800 fluorescence intensity (a.u.).
On to “TAGTGATTTTGTGAAATCTCAAAATATATTGATCCAGCTTCGGAGTCACCTAGTGCAG”, for which the binding signal is 5030 fluorescence intensity (a.u.).
Under “TGCTAATGATGGATTAATTAGGCTTAATAAATTCGTCTCGCGGAGTCACCTAGTGCAG” stands 54700 fluorescence intensity (a.u.); under “ACTTGATTTCTCTGTTGGAAGATGGGTATATTTCGAGACCCGGAGTCACCTAGTGCAG”, 17200 fluorescence intensity (a.u.).
Turning to “TTGTAAAATTATATTTATTTAAGATGAAGGGAGTACTATCCGGAGTCACCTAGTGCAG”, the binding signal was 4920 fluorescence intensity (a.u.).
The figure for “GTGTATCATCTAGGTCCTAAATTGACACATCCCCTCTAGGCGGAGTCACCTAGTGCAG” is 10100 fluorescence intensity (a.u.); for “TATTGATTAAATTTAATTTATAGATAGACTAATATTTTACCGGAGTCACCTAGTGCAG” it is 29800 fluorescence intensity (a.u.); for “TATTAATTGATGCGATTTAAATTATCTTTGGTCTTGATGTCGGAGTCACCTAGTGCAG” it is 50000 fluorescence intensity (a.u.).
“ATTAATTAATTAATTAATTAATTAATACTCCTCTCTTCCACGGAGTCACCTAGTGCAG”: the binding signal is 65500 fluorescence intensity (a.u.).
On to “TACCATGATTGGGCTGCAACTAAATTGACAGGTCAGCCATCGGAGTCACCTAGTGCAG”, for which the binding signal is 60400 fluorescence intensity (a.u.).
The figure for “TACTCTGATTTTGTCCATTACCAGCTGCAAATGGACCAGCCGGAGTCACCTAGTGCAG” is 19300 fluorescence intensity (a.u.).
Under “TTCAACCATAAATTGAATTGAATAGGACGGATGATGGTTACGGAGTCACCTAGTGCAG” stands 12700 fluorescence intensity (a.u.); under “GATAACTGGATTCATCTGTCTCCTCAACGTGTGGTCTGTACGGAGTCACCTAGTGCAG”, 19900 fluorescence intensity (a.u.); under “ACATAATTAGTTTATCTCTCCTCAAGCTGGTGCATCTCTCCGGAGTCACCTAGTGCAG”, 31200 fluorescence intensity (a.u.).
The figure for “TTAATTGATCAATAATCACTGTTCCTTCTCAAGTAGTCAACGGAGTCACCTAGTGCAG” is 64600 fluorescence intensity (a.u.); for “ACTTACAAATTTTGTACTCAATTGAGATGTGCTTCGATTGCGGAGTCACCTAGTGCAG” it is 5640 fluorescence intensity (a.u.).
On to “TTCATTAATCTCCCGGTGATGGATGAACGGGGAAAAGGGCCGGAGTCACCTAGTGCAG”, for which the binding signal is 4280 fluorescence intensity (a.u.).
The figure for “GATGTTAAGTTTTGGGCATATGATTGAATTGTCTTATATACGGAGTCACCTAGTGCAG” is 4180 fluorescence intensity (a.u.); for “CTGTTTGATTTAGCTTAGGATTATTAGGTGTAAGCTGAAACGGAGTCACCTAGTGCAG” it is 3910 fluorescence intensity (a.u.).
Under “AACCAATCACGTCGCAGATAAGGCCTGACAGGTGTGCCCCCGGAGTCACCTAGTGCAG” stands 32700 fluorescence intensity (a.u.); under “CGCGTGTGGTGATTGGCTGGCTCTTTGCCTCATCATGGGCCGGAGTCACCTAGTGCAG”, 34100 fluorescence intensity (a.u.).
Under “ATAGATTGATTTGATAATTTCCTTGAGAGTAACACATGGGCGGAGTCACCTAGTGCAG” stands 65500 fluorescence intensity (a.u.); under “CTCAAATTATTGTTAAACCTTCATATAAATCGACCCCAATCGGAGTCACCTAGTGCAG”, 7650 fluorescence intensity (a.u.); under “TCCAAAATCAATCAATTAAAACCCATAGTTATTGTTGACTCGGAGTCACCTAGTGCAG”, 53500 fluorescence intensity (a.u.).
Consider “TTAATTGATCACATATTAATGGGCAACGCTGTTTTCCATGCGGAGTCACCTAGTGCAG”, for which the binding signal was 63600 fluorescence intensity (a.u.).
Consider “GAAATTAATTTTAATAGTGTTTTCATATTATTTCCATGCGCGGAGTCACCTAGTGCAG”, for which the binding signal was 46500 fluorescence intensity (a.u.).
In the case of “CTCCTTACAAATTTTGAAGATAATTTCGTAACACTTGGGGCGGAGTCACCTAGTGCAG”, the binding signal is 7610 fluorescence intensity (a.u.).
The figure for “AGATGCTGCATGGTTGATTGGTTTCAAGTAATTTCATGGGCGGAGTCACCTAGTGCAG” is 7340 fluorescence intensity (a.u.).
